# Test results: ChEMBL document CHEMBL3988442, “University of Dundee, Small-Polar-MMV Screening Library” (2021)
# Among all 66,000 compounds or so, about 960 (1.5%) showed an effect of 50% or more. The entries come from a sample that favours strong results as a whole.
# Tested on: Trypanosoma brucei
# Assay: Trypanosoma brucei 72 hour study
# Type: functional, organism-based
# Set-up: scale not given: in the data most compounds retested in dose-response had high values
structure (smiles),measurement,setting,value
CCC(=O)N1Cc2nccn2CC(CN(C)Cc2cccnc2)C1.O=C(O)C(F)(F)F.O=C(O)C(F)(F)F (stereo not drawn),Percent Effect,"30 µM, 30.03 µM",3.591%
O=C(NCCC1COc2ccccc2O1)c1ccc(-c2cn[nH]c2)nc1 (stereo not drawn),Percent Effect,"30 µM, 30.03 µM",81.06%
Br.O=C(CN(C1=NCCCC1)c1ccccc1)c1ccccc1,Percent Effect,"30 µM, 30.03 µM",-30.63%
COc1ccc2c(ccn2CCCN)c1.O=C(O)C(=O)O,Percent Effect,"30 µM, 30.03 µM",0.08661%
O=c1[nH]ncc(NCCOc2ccc3c(c2)CCC3)c1Cl,Percent Effect,"30 µM, 30.03 µM",6.404%
CC(C)OCCCN(Cc1ccncc1)Cc1cc(F)ccc1F.Cl,Percent Effect,"30.3 µM, […]",-3.291%
Oc1ccc(-c2c(-c3ccccc3)ncn2C[C@H]2CCCN2)cc1,Percent Effect,"30 µM, 30.03 µM",67.04%
COc1ccnc(N2CCc3ccc(OC(F)F)cc3C2)n1,Percent Effect,"30.3 µM, […]",7.96%
COCCN1C(=O)C[C@H]2[C@H]1CCN2Cc1cccc(C#N)c1.O=C(O)C(F)(F)F,Percent Effect,"30 µM, 30.03 µM",17.08%
COc1ccccc1CC1CCN(C(=O)CCN2CCOC2=O)CC1,Percent Effect,"30.3 µM, […]",4.544%
Cc1cc(C)n(CC2CN(Cc3nc4ccccc4s3)CCO2)n1 (stereo not drawn),Percent Effect,"30.3 µM, […]",18.1%
COCCn1cc(NC(=O)NCC(C)N2CCOCC2)cn1 (stereo not drawn),Percent Effect,"30.3 µM, […]",-22.83%
CCCN1CCCC(O)(c2nc(C)c(COc3ccccc3)s2)CC1 (stereo not drawn),Percent Effect,"30.3 µM, […]",37.82%
CCOC(=O)[C@@H]1[C@@H](OC)C(=O)N(C)C12CCN(C(=O)C(CC)CC)CC2,Percent Effect,"30.3 µM, […]",47.28%
O=C(O)C1CCCN1c1nc(-c2ccc(Cl)c(Cl)c2)cc(C(F)(F)F)n1 (stereo not drawn),Percent Effect,"30 µM, 30.03 µM",-7.275%
Cc1nc(C)n(CC2CCCN(Cc3nnc(C(C)(C)C)o3)C2)n1 (stereo not drawn),Percent Effect,"30 µM, 30.03 µM",14.46%
Cc1nc(C)n(C2CCCN(C(=O)c3cscn3)C2)n1 (stereo not drawn),Percent Effect,"30.3 µM, […]",-21.61%
CN(C)c1ccc(-c2cc(C(=O)O)cc(S(=O)(=O)NC3CC3)c2)cc1,Percent Effect,"30 µM, 30.03 µM",102.4%
Cl.OC1(Cn2ccc3ncccc32)CCN(Cc2ccccc2F)CC1,Percent Effect,"30.3 µM, […]",12.85%
COCC1c2c(cnn2CC2CC2)CCN1Cc1cccs1.O=C(O)C(F)(F)F.O=C(O)C(F)(F)F (stereo not drawn),Percent Effect,"30 µM, 30.03 µM",-88.48%
CSc1sc(NC(=O)C2CCCN(C(N)=O)C2)nc1C (stereo not drawn),Percent Effect,"30 µM, 30.03 µM",-35.12%
Cc1ccnc(NC(=O)C2CCN(CCCc3cn[nH]c3)CC2)c1,Percent Effect,"30 µM, 30.03 µM",-19.03%
CNc1ncc2c(n1)CN(C1CCCC1)C2=O,Percent Effect,"30.3 µM, […]",-26.22%
CN1CCC2(CC1)CN(C(=O)c1cnccn1)Cc1ccccc12.O=C(O)C(F)(F)F,Percent Effect,"30 µM, 30.03 µM",-7.96%
Cc1nc(NCc2ccc(F)cc2)cc(C2CCCN2)n1.Cl (stereo not drawn),Percent Effect,"30.3 µM, […]",-9.094%
COCCn1c2c(ccc1=O)CC(NS(C)(=O)=O)CC2 (stereo not drawn),Percent Effect,"30 µM, 30.03 µM",-56.59%
CCN1C(=O)CC[C@]12CC[C@@H](NC(=O)c1cnccn1)CC2,Percent Effect,"30.3 µM, […]",-18.7%
CN(C)C(=O)N1CC2(CCNCC2)c2cc(Cl)ccc21.Cl,Percent Effect,"30.3 µM, […]",-10.23%
COc1cc(C(=O)N(Cc2ccco2)C2CC2)cc2c1OCCO2,Percent Effect,"30 µM, 30.03 µM",51.93%
O=C(O)C(F)(F)F.O=C(O)C(F)(F)F.O=C1COC2(CCN(Cc3cccs3)CC2)CN1c1cccnc1,Percent Effect,"30 µM, 30.03 µM",-14.7%
CC(C)C(=O)NC1CC2(CCN(CC(=O)N(C)C)CC2)c2ccccc21.O=C(O)C(F)(F)F (stereo not drawn),Percent Effect,"30.3 µM, […]",-88.42%
Cn1cnnc1C1CCN(C(=O)c2cc(-c3ccccc3)on2)CC1,Percent Effect,"30 µM, 30.03 µM",-50.55%
CCCc1cc(C(=O)N2CC(c3ccncc3)C2)ccn1,Percent Effect,"30.3 µM, […]",-10.84%
Cn1cc(-c2csc(N3CCCCCC3)n2)cn1,Percent Effect,"30 µM, 30.03 µM",99.99%
Cc1nc(CN2CCO[C@H]3[C@H](OCC(=O)N(C)C)CC[C@@H]32)cs1.O=C(O)C(F)(F)F,Percent Effect,"30 µM, 30.03 µM",-32.64%
Cc1occc1C(=O)NCC(=O)N(C)CCCOc1ccc(F)cc1,Percent Effect,"30 µM, 30.03 µM",95.62%
COc1ccc(NC(=O)c2cnc(C3CCN(C)CC3)nc2C)cc1,Percent Effect,"30.3 µM, […]",-7.704%
O=C(NCC1OCCc2cn(CC3CC3)nc21)c1ccsc1 (stereo not drawn),Percent Effect,"30 µM, 30.03 µM",104.3%
COc1ccc(-c2nc3c([nH]2)CCCNC3=O)cc1OC,Percent Effect,"30 µM, 30.03 µM",-51.91%
Cc1nc(CCNC(=O)C(N)c2c(C)n[nH]c2C)sc1C (stereo not drawn),Percent Effect,"30.3 µM, […]",-1.575%
CC1(C)CC(N(Cc2ccccc2)Cc2cccnc2)CC(C)(C)N1.O=C(O)CC(O)(CC(=O)O)C(=O)O,Percent Effect,"30.3 µM, […]",27.73%
CCc1ccc(-c2cc(C(F)(F)F)nc(N3CCC(N)CC3)n2)cc1,Percent Effect,"30.3 µM, […]",100.3%
CCCn1cc(-c2cc(-c3cc(CC)n[nH]3)c(C#N)c(N)n2)c(C)n1,Percent Effect,"30 µM, 30.03 µM",41.43%
Fc1cnc(N2C[C@H]3CCC[C@@]3(COc3ccccn3)C2)nc1.O=C(O)C(F)(F)F.O=C(O)C(F)(F)F,Percent Effect,"30 µM, 30.03 µM",83.95%
NC(=O)NC(=O)CCN(Cc1ccccc1)CC1CCOCC1,Percent Effect,"30 µM, 30.03 µM",-38.3%
O=C(Cc1ccc2c(c1)CCCC2)Nc1cccnc1N1CCSCC1,Percent Effect,"30 µM, 30.03 µM",7.169%
Cc1ccc(C(=O)NCc2ccnc(C3CCCOC3)n2)s1 (stereo not drawn),Percent Effect,"30.3 µM, […]",49.43%
CC(C)c1cc(=O)[nH]c(C(C)(C)N)n1.Cl,Percent Effect,"30 µM, 30.03 µM",-29.56%
CC(C)CC(=O)N1CC(=O)c2sc(Nc3ccc(C#N)cc3)nc2C1,Percent Effect,"30.3 µM, […]",-13.31%
CC(NC(=O)NCCCN1CCCCCC1=O)c1nncn1C (stereo not drawn),Percent Effect,"30.3 µM, […]",-29.33%
Oc1cccc(CNCc2ccc(-n3cncn3)nc2)c1,Percent Effect,"30.3 µM, […]",-113.8%
Cl.O=C(c1ccccc1F)N1CC2(CCNCC2)c2cc(Cl)ccc21,Percent Effect,"30.3 µM, […]",-26.55%
CS(=O)(=O)NCCCNC(=O)c1cnc(-c2ccsc2)s1,Percent Effect,"30 µM, 30.03 µM",-7.977%
COc1ccc(C)cc1NC(=O)Nc1cnc(N2CCOCC2)nc1,Percent Effect,"30 µM, 30.03 µM",-0.7377%
CO[C@H]1CN(C(C)C)C[C@@H]1NC(=O)Nc1ccc(C(F)(F)F)cc1,Percent Effect,"30 µM, 30.03 µM",82.01%
COc1cc(N2C[C@@H]3COC[C@]3(COCc3ccncc3)C2)ncn1.O=C(O)C(F)(F)F.O=C(O)C(F)(F)F,Percent Effect,"30 µM, 30.03 µM",-12.8%
Cc1nc(NCc2cccnc2)cc(C2COCCN2)n1 (stereo not drawn),Percent Effect,"30.3 µM, […]",-2.285%
Fc1cccc(N2CCCC3(C2)CN(c2ncccn2)CCO3)c1.O=C(O)C(F)(F)F.O=C(O)C(F)(F)F (stereo not drawn),Percent Effect,"30 µM, 30.03 µM",-26.54%
CC(C)c1noc(CCNC(=O)NCC2COc3ccccc3O2)n1 (stereo not drawn),Percent Effect,"30 µM, 30.03 µM",-35.89%
Fc1ccccc1CC1CCN(Cc2cscn2)CC1,Percent Effect,"30 µM, 30.03 µM",-2.509%
Cc1cc(C)n(CCCn2cncc2-c2ccc3c(c2)CC(C)N3C)n1.Cl (stereo not drawn),Percent Effect,"30.3 µM, […]",83.42%
CC1CCC(N2Cc3nc(N)ncc3C2=O)CC1 (stereo not drawn),Percent Effect,"30.3 µM, […]",59%
CC(=O)N1CCC(CCc2ccnc(Nc3ccccn3)c2)CC1,Percent Effect,"30.3 µM, […]",18.19%
COCC(=O)N1CCCC(COc2ccccc2C)C1 (stereo not drawn),Percent Effect,"30 µM, 30.03 µM",-51.53%
O=C(CCSc1ccccc1F)N1CCN(c2cnccn2)CC1,Percent Effect,"30 µM, 30.03 µM",98.54%
Cc1ccccc1OCC1CCCN(C(=O)CN(C)C2CCNCC2)C1 (stereo not drawn),Percent Effect,"30 µM, 30.03 µM",59.87%
O=C(O)C(F)(F)F.O=C1COC2(CCN(Cc3cccs3)CC2)CN1c1ccsc1,Percent Effect,"30 µM, 30.03 µM",3.746%
COc1cccc(CNC(=O)CCC2=Nc3ccccc3S(=O)(=O)N2)c1,Percent Effect,"30.3 µM, […]",9.218%
Cc1cccc(CN2CC3(CCN(Cc4ccoc4)CC3)OCC2=O)n1.O=C(O)C(F)(F)F.O=C(O)C(F)(F)F,Percent Effect,"30.3 µM, […]",-93.34%
CC(C)Oc1cc(N2C[C@H](C3CC3)[C@@H](N)C2)nc(N)n1,Percent Effect,"30 µM, 30.03 µM",88.99%
CSc1ccc(-c2nc(CN3CCC(CN)C3)c(C)o2)cc1 (stereo not drawn),Percent Effect,"30 µM, 30.03 µM",56.38%
Cc1occc1C(=O)N1C[C@@H](OCc2cccnc2)[C@H]2OCCC[C@@H]21.O=C(O)C(F)(F)F,Percent Effect,"30 µM, 30.03 µM",-8.947%
O=C(C1CCOCC1)N1CCO[C@H]2[C@H](OCc3ccncc3)CC[C@@H]21.O=C(O)C(F)(F)F,Percent Effect,"30 µM, 30.03 µM",-17.19%
Cc1ccc(C2COCCN2C(=O)c2cccc(N(C)C)c2)o1 (stereo not drawn),Percent Effect,"30 µM, 30.03 µM",50.27%
CCOCC(=O)N1C[C@@H]2CCN(c3cnccn3)C[C@@H]2C1.O=C(O)C(F)(F)F,Percent Effect,"30.3 µM, […]",-17.39%
Cc1cc(NCCN)nc2ccccc12.O=[N+]([O-])O,Percent Effect,"30.3 µM, […]",-46.24%
Cc1cc(-c2cnc(NCc3cccnc3)nc2C(C)(C)C)on1,Percent Effect,"30 µM, 30.03 µM",25.28%
CC(O)(CNC(=O)c1cccnc1-n1cccn1)c1ccsc1 (stereo not drawn),Percent Effect,"30 µM, 30.03 µM",-28.28%
CC[C@H](C)[C@H](N)C(=O)N1CC(=O)c2sc(NCc3ccccc3)nc2C1,Percent Effect,"30.3 µM, […]",35.54%
Cc1cc(CN2CCC(CNS(=O)(=O)c3ccc(C)s3)CC2)c(C)o1,Percent Effect,"30.3 µM, […]",-7.383%
CC1=N[C@@]2(CC[C@@H]3CN(Cc4ccccc4F)C[C@@H]32)C(=O)N1CC1CC1.O=C(O)C(F)(F)F,Percent Effect,"30 µM, 30.03 µM",55.44%
CN(CC(=O)NCC(F)(F)F)C(=O)c1ccc(C(=O)OC(C)(C)C)cc1,Percent Effect,"30 µM, 30.03 µM",14.69%
Cl.c1ncc(-c2ccc(C3CNCCO3)nc2)cn1 (stereo not drawn),Percent Effect,"30.3 µM, […]",-18.07%
O=C(NCC1CCOC1)N1CCN(Cc2ccc3c(c2)OCO3)CC1 (stereo not drawn),Percent Effect,"30.3 µM, […]",1.586%
O=C(c1cc(Cl)c[nH]1)N1CCCC(c2cc(C(F)(F)F)[nH]n2)C1 (stereo not drawn),Percent Effect,"30.3 µM, […]",80.28%
CCn1cc(NC(=O)C(C)n2ncc(Cl)c2C)c(C(=O)NC)n1 (stereo not drawn),Percent Effect,"30 µM, 30.03 µM",-19.95%
COc1cc(CNC(=O)NCc2c(C)cc(C)[nH]c2=O)ccc1C,Percent Effect,"30 µM, 30.03 µM",17.33%
Cc1sc(CN)nc1-c1ccc(Cl)cc1.Cl,Percent Effect,"30 µM, 30.03 µM",-33.68%
O=C(NCCCNc1ccc(C(F)(F)F)cn1)c1ccc(F)cc1,Percent Effect,10 µM,-67.47%
Cc1nc(CCN2CCC(Oc3ccccc3F)CC2)cs1,Percent Effect,"30.3 µM, […]",-2.649%
Cc1nc(C)c(CCN2CCC(Oc3ccccc3F)CC2)s1,Percent Effect,"30.3 µM, […]",55.32%
Cc1nc(CCN2CCC(Oc3ccccc3F)CC2)c(C)s1,Percent Effect,"30.3 µM, […]",14.09%
O=C(O)C(F)(F)F.O=C(O)C(F)(F)F.O=C1NC2(CCN(Cc3ccsc3)CC2)CC1c1ccncc1 (stereo not drawn),Percent Effect,"30 µM, 30.03 µM",34.47%
CC(C)n1c(=O)nc2n1C(=O)N(c1ccc(F)cc1)C2,Percent Effect,"30 µM, 30.03 µM",24.9%
COc1cc(Cl)cc(CN2CCCC(N3CCCC3)C2)c1OC (stereo not drawn),Percent Effect,"30 µM, 30.03 µM",-17.8%
c1sc(C2CCCC2)nc1CN1CCn2c(nnc2C2CC2)C1,Percent Effect,"30 µM, 30.03 µM",-23.12%
c1sc(C2CCCCC2)nc1CN1CCn2c(nnc2C2CC2)C1,Percent Effect,"30.3 µM, […]",99.05%
c1cnc(-c2nc(CN3CCn4c(nnc4C4CC4)C3)cs2)nc1,Percent Effect,"30 µM, 30.03 µM",1.717%
